High-throughput results deposited in PubChem by several laboratories.
A selection: hits, their analogues and other compounds. The true share with any hit is near 22%.
CYP2C19 activ: increases human CYP2C19 enzyme activity; P33261; recombinant CYP2C19, luciferin-H EGE luminescence; hits give high values; 0 = fully inhibited enzyme, 1 = untreated enzyme; activation factor at 5 µM; 96,000 tested, under 10 active;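 active means activation factor of at least 2 at 5 µM in the primary screen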;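 further: 0 = wells with 2.5 mM tranylcypromine and 1 = vehicle-only wells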
Measles CPE: protection of cells from measles virus | 140,000 tested, 1.5% active | protection (pct of control), % at 4 µM | Measles virus-infected cells, CPE protection, absorbance; in the data active means protection mostly above about 24%, no sharp cut-off; inactive means mostly below about 26%
CYP2C9 act: CYP2C9 (human) activation | P11712 | recombinant CYP2C9, luciferin-H conversion, luminescence; hits give high values; factor 1 = untreated enzyme, 0 = blocked | activation factor at 5 µM | 96,000 tested, 1.4% active;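 active means activation factor of 2 or more for CYP2C9 at a 5 µM dose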;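 further: 0 = sulfaphenazole-blocked wells and 1 = vehicle-only wells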
Target sequence (P11712 whole entry, looked up): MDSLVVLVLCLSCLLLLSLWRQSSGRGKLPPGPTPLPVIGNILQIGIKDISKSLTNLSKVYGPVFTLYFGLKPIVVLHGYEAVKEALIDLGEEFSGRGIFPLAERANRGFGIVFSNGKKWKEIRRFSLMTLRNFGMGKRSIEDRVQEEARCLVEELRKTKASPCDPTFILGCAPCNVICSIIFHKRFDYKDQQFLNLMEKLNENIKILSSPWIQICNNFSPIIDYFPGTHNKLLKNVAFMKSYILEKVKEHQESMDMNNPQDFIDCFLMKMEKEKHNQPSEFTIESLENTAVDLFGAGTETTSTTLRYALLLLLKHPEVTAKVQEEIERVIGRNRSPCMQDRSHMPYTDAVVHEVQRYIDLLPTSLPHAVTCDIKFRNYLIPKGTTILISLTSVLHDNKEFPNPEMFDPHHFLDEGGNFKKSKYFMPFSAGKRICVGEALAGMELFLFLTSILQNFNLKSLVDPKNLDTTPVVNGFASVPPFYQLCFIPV
CYP2C9 inhib: inhibitors of human CYP2C9. P11712. CYP2C9 Supersomes, luciferin-H conversion, luminescence. inhibition, % at 5 µM. 96,000 tested, 20% active;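 active means blocking of liver enzyme CYP2C9 beyond about 50% at 5 µM, limit read from the data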
CYP2C19 inh: blocks human cytochrome P450 2C19. 96,000 tested, 21% active. CYP2C19 Supersomes, luciferin-H EGE luminescence, 30 min. inhibition, % at 5 µM. P33261;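 active means CYP2C19 inhibition above a set limit at 5 µM in the primary screen, cut at about 50% in these data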;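 further: plate controls were negative control wells for no effect and 2.5 mM tranylcypromine positive control for full effect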
* = called active by the depositor; · = no result shown.

SMILES | CYP2C19 activ | Measles CPE | CYP2C9 act | CYP2C9 inhib | CYP2C19 inh
CCCOC(=O)C1=C(C)NC2=C(C(=O)CCC2)C1c1ccc(N(C)C)cc1 (configuration not stated) | 0.8 | 18 | 0.4 | 56* | 22
COc1ccc(N(CC(=O)NCCSCc2c(F)cccc2Cl)S(C)(=O)=O)cc1OC | 1.2 | 28 | 0.1 | 87* | -20
CCOC(=O)Cn1cnc2c(C#N)c3n(c2c1=O)CCCCC3 | 1 | 10 | 1 | 4 | 2
COc1ccc(N(CC(=O)N2CCCCC2)S(=O)(=O)c2ccccc2)c(OC)c1 | 0.5 | 8 | 0.5 | 49 | 53*
COC(=O)c1c(CSc2cccc(C)c2)noc1C(=O)NCc1ccco1 | 0.2 | 8 | 0.2 | 78* | 82*
O=C(CCC1CCCC1)N1CCN(C(=O)c2cccnc2)CC1 | 0.3 | 27 | 1 | 1 | 70*
CC(C)(C)OC(=O)N1CCC[C@H]1c1nnc(SCc2c(F)cccc2Cl)o1 | 0.6 | 7 | 0.2 | 76* | 45
Cc1cc(C(=O)CCC(=O)N2CCN(S(=O)(=O)c3cccs3)CC2)c(C)s1 | 0.9 | 4 | 0.8 | 22 | 5
COc1cnn(-c2ccccc2)c(=O)c1SCc1ccc(Cl)c(Cl)c1 | 0.5 | 21 | 0.5 | 52* | 54*
CCOc1cc(C2C(C(=O)OC)=C(C)N=C3SCCC(=O)N32)ccc1OC(C)=O (configuration not stated) | 0.6 | 22 | 0.7 | 30 | 35
CC(=O)NS(=O)(=O)c1cccnc1Nc1ccc(Cl)c(Cl)c1 | 1 | 1 | 0.3 | 71* | 4
COc1ccc(Cn2nnnc2C(c2cc3ccc(OC)cc3[nH]c2=O)N2CCC(C)CC2)cc1 (configuration not stated) | 0.8 | 7 | 0.8 | 23 | 24
Cc1ccc(S(=O)(=O)C/N=C(/NC(=S)N(c2ccccc2)c2ccccc2)c2ccccc2)cc1 | 0.7 | 24 | 0.3 | 69* | 28
COc1ccccc1NC(=O)CSc1nnc(C2CCCCC2)o1 | 0.4 | 15 | 0.6 | 44 | 56*
CC(C)=N/N=C1/NC(=O)C(CC(=O)Nc2cc(Cl)ccc2C)S1 (configuration not stated) | · | 9 | · | · | ·
CCOCCOC(=O)C1=C(C)N(C)C(=O)NC1c1cc(Cl)c(O)c(OCC)c1 (configuration not stated) | · | 3 | · | · | ·
CCOC(=O)CSc1nc(N)c(C#N)c(CC(C)C)c1C#N | 0.9 | 7 | 0.7 | 28 | 9
N#CC1=C(N)NC(SCC(=O)c2ccc(Cl)cc2)=C(C#N)C12CCCC2 | 0 | 18 | 0 | 97* | 100*
O=C(c1cncc(Br)c1)N1CCCc2ccccc21 | 0.4 | 11 | 0.6 | 40 | 62*
CCCn1nnnc1NCc1ccccc1OCc1cccs1 | 0.8 | 14 | 0.6 | 42 | 24
COc1ccccc1Nc1cc(C)nc2c(C)ccc([N+](=O)[O-])c12 | · | 0 | · | · | ·
Cc1nc2ccccc2c2nc3ccccc3n12 | 0.6 | 9 | 0.4 | 58* | 40
CCCCNc1ccc(S(=O)(=O)c2cccc([N+](=O)[O-])c2)cc1[N+](=O)[O-] | · | 3 | · | · | ·
Cc1csc(SCc2nc3sc4c(c3c(=O)[nH]2)CCC4)n1 | · | 13 | · | · | ·
Cc1ccc(OCC(=O)Nc2ccc(F)cc2)cc1C | · | 7 | · | · | ·
SMILES | CYP2C19 activ | Measles CPE | CYP2C9 act | CYP2C9 inhib | CYP2C19 inh
CC(=O)Nc1cc(C(=O)N(C)Cc2ccco2)ccc1Sc1ccc(C)cc1 | · | 29 | · | · | ·
CCOC(=O)N1CCC(NC(=O)CSCc2nc(-c3cccc(OC)c3)oc2C)CC1 | 0.4 | 13 | 0.3 | 67* | 57*
CCOC(=O)C1CCCN(S(=O)(=O)c2cc(Br)cc3c2N(C(=O)C2CC2)CC3)C1 (configuration not stated) | 0.6 | 16 | 2.9* | -193 | 38
CCN(CCCNC(=O)CCn1c(=O)[nH]c2ccccc2c1=O)c1ccccc1 | 0.4 | 4 | 0.8 | 25 | 62*
N#Cc1cc(NCC2CCCO2)c([N+](=O)[O-])cc1C#N (configuration not stated) | · | 1 | · | · | ·
CC(C)=CCc1c(O)ccc(C(=O)Cc2ccccc2)c1O | 0.9 | 17 | 0.5 | 46 | 12
COc1ccc(OC)c(N(CC(=O)NCCSc2ccccc2)S(C)(=O)=O)c1 | 0.1 | 22 | 0.1 | 90* | 94*
O=C(Nc1ncnc2sc3c(c12)CCCCC3)c1ccccc1 | 0.5 | 24 | 0.8 | 17 | 51*
CCOC(=O)C1CCN(C(=O)COC(=O)COc2ccccc2OC)CC1 | 1 | 10 | 1.2 | -22 | 5
CCOC(=O)c1c(NC(=O)CSc2ncn[nH]2)sc(C)c1C | 0.3 | 10 | 0.1 | 85* | 73*
Cc1ccc(-c2noc(C3CCCN(S(=O)(=O)c4ccc(S(=O)(=O)N(C)C)cc4)C3)n2)o1 (configuration not stated) | 0.8 | 4 | 0.2 | 82* | 21
O=C(CSc1ncn(-c2ccccc2)n1)N1CCN(c2ccccc2)CC1 | 0.4 | 20 | 0.4 | 59* | 64*
O=C1NCCN1Cc1ccc(F)cc1 | 0.9 | 36* | 1.1 | -6 | 14
O=C(NC(=S)NC(c1ccccc1)c1ccncc1)c1ccccc1 (configuration not stated) | · | 11 | · | · | ·
c1ccc(CCNc2ncnc3scc(C4COc5ccccc5O4)c23)cc1 (configuration not stated) | 0.4 | 25 | 0.3 | 73* | 57*
CC1=CCC2C(=O)N(C(C)c3ccccc3)C(=O)C2C1 (configuration not stated) | 0.1 | 11 | 0.9 | 11 | 94*
CCOc1cc(NS(=O)(=O)c2ccc(NC(C)=O)cc2)c(OCC)cc1NC(=O)C(C)C | 1.1 | 4 | 0.6 | 40 | -5
COc1ccc(S(=O)(=O)N2CC3C4C=CC(C4)C3C2)cc1 (configuration not stated) | 0.4 | 2 | 0.8 | 22 | 58*
O=C(NC1=NCCS1)C12CC3CC(C1)CC(C(=O)NC1=NCCS1)(C3)C2 | 0.6 | 7 | 0.9 | 6 | 38
O=C(CN1C(=O)C2C3C=CC(C3)C2C1=O)NCCC1=CCCCC1 (configuration not stated) | 0.5 | 21 | 0.9 | 15 | 51*
Cc1ccc(NC(=O)CSc2nnc(Cn3cnc4ccccc43)o2)c(C)c1 | · | 33 | · | · | ·
CC(C)(C)NC(=O)c1ccc2c(c1)N(CC(=O)N1CCN(c3ccc(F)cc3)CC1)C(=O)C(C)(C)O2 | 0.2 | 5 | 0.4 | 60* | 79*
Cc1nnc(SCC(=O)Nc2ccc3c(c2)OCCO3)n1N | 1 | 1 | 1 | -3 | -2
O=C(c1cnc2sccn2c1=O)N(Cc1ccccc1)c1ccccn1 | 1 | 24 | 0.5 | 50* | -2
COc1ccc(/C=N/NC(=O)CSCc2ccc([N+](=O)[O-])cc2)cc1OC | · | 26 | · | · | ·
